# Tested on: LXRa:RXRa (NR concentration 270 nM, RXRa partner concentration 90 nM)
# Experiment: PBM binding z-score (relative to random genomic background probes); higher = stronger binding; sequences stand for … in GC…GCGATTGACAGCGTAGAATGAAGG
# Summary of the method: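 Custom Agilent 4×180K protein-binding microarrays carried double-stranded probes. Their 34-nt variable regions held direct-repeat seeds, single-nucleotide variants, half-site ablations and random human genomic background sequences. Arrays were incubated 1 h with ligand-free nuclear receptor dimers in PBS pH 7.4, 2% milk, 0.02% Triton X-100, 1 mM DTT, 0.2 mg/mL BSA and 0.4 mg/ml salmon testes DNA. Antibodies against each partner (one per run) detected binding, and scanned fluorescence was regression-normalized. Binding z-scores use random background probes as reference.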
row,Sequence,PBM binding z-score
1,GCTTGGAGATCAAGGTTAAGAAAGACTAAGCTAA,0.942
2,CCGAGTAGGTTATGGGGCATCCAGGCAACGGTGA,0.375
3,CCTTACGGGTCACGAGGTTATAGCACGACGAGCG,4.6
4,CCTCCTGGGCCAAAGGTCATTGATTCCAATGCTC,5.11
5,GATACCGGGTCAGCTAGAGGCCAGAGTATGGAAA,1.51
6,AGAACGAGGGCACGCTGAGTTGACAGCAGAGTAG,0.796
7,CGAATTAGGTCAGAACAGGACAGTGAAGGATGAT,1.31
8,CGAACTAGGTCATCGACAGGACAGTGAATAGTAA,2.6
9,ATCGAAAGGTCGAGGTGGGTATAGAGAAAGGGAA,3.55
10,TAGCCTAGGTCAGATCGGGCCACTATACGCTATA,1.34
11,ACTCGGAGGACAAAGGTCAGACCTACGCCAGTGA,4.05
12,AGACCGAGGGCAATGAGTTGATAGCACGGGTGGC,-0.0854
13,TGAACGAGGTTAAAGATCAGGGAACGTGGCGTCG,2.22
14,CCTAGTTAGTCAGGAGGTCACACACCGGATATGA,3.69
15,CAAACTAGGTCACGAAAGGTCCAAGTCGAATGAC,3.96
16,CAACCAAGGTGAACAAGGTCGTTGATTACTATTC,1.48
17,AGAATGACGTTACCAAAGATCAGGGAAACGCTTG,-0.0658
18,GCTGCTAGTTCAGGTTGGTCAGCTAACGGGTACG,-0.0295
19,ACTCGGAGGACCAAGGTCAGAGCTACGCCAGTGA,0.987
20,TAGCCTAGGTCATTCACGGGCCAGTATAGAAAGC,3.74

row,Sequence,PBM binding z-score
1,TAGCCTAGGTCATGCAGGGGCCAGTATAGAAAGC,3.15
2,TCGAGTAGGATACCAATGGGGCATTCAGCTTTCT,-0.525
3,TCCTATAGGTAAACAGGTGAAAGTCCGTAAGTTA,0.51
4,GCGACTGGGGCATCAGCCGGTTACCATAACTTAA,-0.553
5,CCTAGCAGGCCAATCTGCGTCACTCAAGGCTTGA,-0.378
6,CGAACTAGGTCAAGGGCAGTGAATCTCCGCACGC,2.14
7,ACTCGCAGGACAAAGGTCAGAGCTACGCCAGTGA,4.15
8,GATACACGGTCAGCTAGAGGCCAGAGTATGGAAA,-0.145
9,CCTAGCAGGCCCATCTGGGTCACTCAAGGCTTGA,0.486
10,ATCTCTAGGTAAAAGTTCAGTGGATCCCGAGGAT,1.66
11,TCTTGTAGATCAAAGGTTATGAAAGCCGAAGCCT,2.16
12,CGTCCAAGGTCATAGGAGGTCCGTGAAGACAGAT,5.69
13,CCGACTGGGGCAAGGTTAGCATAACGCACAGCCA,-0.11
14,CGTCAAAGTTCAACTAAGGTAACGGAAAGCACGC,6.18
15,AACACAGGGTCACTAGGCCAGAGTAGGTACGAAT,4.48
16,GCTTGTAGATCAAGATTAAGAAAGACTAAGCTAA,-0.792
17,GCATAGAGGTAATACAAGGTGAAAGTCCGATTGT,3.39
18,AGTCAAGGTTCACTAGGTAACGTAAGATTCAGCT,3.03
19,TCTTGTAGATCAATAGAGGTTAAGAATGTGCGCT,2.14
20,CCTATTAGTTGACCATAAGGGCTACCGAAGCTCG,0.0436

# Reference: the supplement of paper PMC6555819
